Tg IFNy HTS = T. gondii growth inhibition with IFN-gamma, primary screen, cell-based; Toxoplasma gondii growth in IFN-gamma-treated host cells; active compounds read low; activity change, negative = inhibition, % (no concentration beside the values); actives 3.8% (n = 69,000); in the data active = activity change below about -70%, passing the limit was not always enough;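 also: host cells are HeLa cells infected with Toxoplasma gondii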
Starred values were filed as active, the others as inactive; i = inactive; ! = a repeat was not active. The sample as a whole holds a higher share of hits than the screen did.

SMILES	Tg IFNy HTS
COc1ccc(Cl)cc1C(=O)NCCc1sc(-c2ccc(F)cc2)nc1C	-102.3*
CCCCCc1nnc(NC(=O)C2CC(=O)N(CCc3c[nH]c4ccc(C)cc34)C2)s1 (centres undefined)	-54.3
Cc1cnn(C)c1NC(=O)c1cccc(CN2CC[C@@H]3CCCC[C@H]3C2)c1	0.9
CCN(CC)c1ncnc2c1cnn2CC(=O)Nc1cccc(F)c1	-75.0*
Cc1ccccc1-c1ccc(C2[C@@H]3CN(S(=O)(=O)Cc4ccccc4)C[C@H]2N3)cc1 (some centres undefined)	-76.5*
COCCC(=O)N1CC[C@H](Oc2cccnc2)[C@@H](Cc2ccccc2)C1	-42.3
CCn1c(=O)c(-c2nc(-c3ccc(OC)c(F)c3)no2)c(O)c2ccccc21	10.8
CCc1cccc(NS(=O)(=O)c2cc3c4c(c2)CCN4C(=O)CC3)c1	-80.9*
O=C(O)c1ccc(-c2c[nH]c3ncc(-c4ccccc4)cc23)cc1C1CCCC1	-84.8*
CCC1=N[C@@]2(CC[C@@H]3CN(C(=O)NC4CCCC4)C[C@H]32)C(=O)N1CC	-6.4
Cc1ccc(C)c(-c2coc(-c3ccc(NC(=O)Nc4ccccc4)cc3)n2)c1	1.1
CCC(CC)n1ncc(C)c1NC(=O)c1nc2nc(C)cc(C)n2n1	-66.3
O=C1N(CCc2ccccc2)CCCC1(O)CNCc1ccsc1 (centres undefined)	-0.9
CC(C)Cn1c2c(ccc1=O)CC(NC(=O)c1ccc[nH]1)CC2 (centres undefined)	-6.8
CCOc1ccc(OCC)c(S(=O)(=O)Oc2cccc3ccc(C)nc23)c1	-93.5*
COc1ccc(-c2nc3c(s2)CN(C(=O)Nc2cc(C)cc(C)c2)CC3)cc1	-30.9
COc1ccc(-c2nc(C)c(CCNS(=O)(=O)c3ccc(Br)cc3)s2)cc1OC	i
Cc1ccc(NS(=O)(=O)c2ccc3[nH]c(=O)ccc3c2)cc1Cl	-76.8
O=C(c1ccco1)N1CCCC2(CC(Oc3cccnc3)CO2)C1 (centres undefined)	-67.4
O=C(NCCc1c[nH]c2ccc(Cl)cc12)c1cc(-c2ccccn2)nc2ccccc12	-69.9
COc1cccc(C(NC(=O)c2ccco2)c2nccn2C)c1OC (centres undefined)	-4.6
O=S(=O)(c1ccccc1)c1cnc2c(N3CCNCC3)cccc2c1	14.6
Cc1oc(-c2ccccc2Cl)cc1C(=O)N1CCCCC1CO (centres undefined)	-44.9
CNC(=O)c1ccccc1Nc1nc(Nc2ccc3c(c2OC)CCC[C@H](N2CCN(CCO)CC2)C3)ncc1Cl	-75.4*
CSc1nncc(-c2ccc(Cl)cc2)n1	-41.3
SMILES	Tg IFNy HTS
Cc1cc(C)cc(CSCC(=O)N2CCCC3(CNC(=O)O3)C2)c1 (centres undefined)	-2.7
O=C(CSc1nc(-c2ccccc2)nc2ccc(Cl)cc12)Oc1ccccc1	-29.5
COc1ccc(NC(=O)c2nnn(Cc3nc(-c4cccc(Cl)c4)oc3C)c2C)cc1	-110.3*
COc1c(C)cc(-c2ccc(C(=O)N(C)C)o2)cc1C	14.3
CCOc1cccc2sc(NC(=O)c3cn4cnnc4[nH]c3=O)nc12	-4.8
C[C@@H]1CN([C@H](C)CO)C(=O)c2c(c3ccccc3n2C)-c2ccccc2CO[C@@H]1CN(C)S(=O)(=O)c1ccc([N+](=O)[O-])cc1	-23.8
O=C(CCC(=O)NC1CCCCCCC1)NCC(O)c1ccccc1 (centres undefined)	38.2
CC(C)(C)c1csc(Cn2cc(C3CC=CCC3)nn2)n1 (centres undefined)	-41.5
CCCCCCCCc1ccc(CCC(N)(CO)CO)cc1	-82.1*!
CSc1scc(NS(=O)(=O)c2ccc(Cl)cc2)c1S(=O)(=O)C(C)C	-46.5
Cc1ccc(CNC(=O)Cn2ncc3c(N4CCCCCC4)ncnc32)cc1	-43.9
COc1cccc(CNC(=O)Cn2ncc3c(N4CCOCC4)ncnc32)c1	64.1
CNS(=O)(=O)c1ccc(CN(Cc2ccsc2)Cc2ccco2)cc1	2.8
CC(C)c1cc(C(=O)O)nn1C1CCS(=O)(=O)C1 (centres undefined)	12.8
O=S(=O)(c1ccccc1Cl)N1CCc2nc(-c3ccccc3)sc2C1	-15.4
COCCN1C(=O)CCc2cc(NC(=O)c3cccc(OC)c3)ccc21	59.3
NC(=O)C1CCN(CCC(=O)O)CC1	3.0
Cc1noc(C)c1-n1sc(=O)n(-c2ccc(F)cc2)c1=O	-3.8
CN1C(=O)C2(NCCc3c2[nH]c2ccc(Cl)cc32)c2cc(Br)ccc21 (centres undefined)	-8.7
O=C(Cc1ccccc1O)N1CCC(N2CCCC(C(=O)N3CCCC3)C2)CC1 (centres undefined)	4.6
Cc1ccc2c(Br)cc(Br)c(OC(=O)c3ccccc3)c2n1	-85.1*
OC1(c2cccnc2)CCN(c2ncc(-c3cccs3)c(-c3cccnc3)n2)CC1	70.3
CCn1ncc(C(=O)NC(C)CCc2ccco2)c1C (centres undefined)	-2.1
Cc1ccc(N2CCOCC3(CCCN(C(=O)N(C)C)C3)C2)nn1 (centres undefined)	3.6
COc1ccc(-c2ncc(Cl)cn2)c2ccc(C)nc12	-37.7
SMILES	Tg IFNy HTS
CS(=O)(=O)N1CCC2(CC1)COCCN(c1cccnc1)C2	-3.1
N#Cc1c(=O)[nH]c(O)c2c(=N)oc3ccc(Cl)cc3c12	60.5
COc1ccc(C2(CNS(=O)(=O)c3ccccc3)CCCC2)cc1OC	-11.7
CCCNC(=O)c1ccc2ccc(N3CCN(C(=O)N(C)C)CC3)n2c1	-1.2
CCOCCN1CC[C@@H]2Oc3ccccc3S(=O)(=O)N(CC3CC3)[C@@H]2CC1	-5.2
C[C@@H]1CN([C@@H](C)CO)C(=O)c2c(c3ccccc3n2C)-c2ccccc2CO[C@@H]1CN(C)C	-18.1
C=C(C)[C@@H]1CC[C@]2(C(=O)O)CC[C@]3(C)[C@H](CC[C@@H]4[C@@]5(C)CC[C@H](OC(=O)CC(C)(C)C(=O)O)C(C)(C)[C@@H]5CC[C@]43C)[C@@H]12	-73.2*
COc1ccc(CNC(=O)CCC2N=C3c4ccccc4N=C(SCc4cc(=O)n5ccccc5n4)N3C2=O)cc1 (centres undefined)	8.3
O=C(c1cn[nH]n1)N1CCn2cccc2C1c1ccccn1 (centres undefined)	-2.6
N#Cc1cnc(SCc2cc(=O)[nH]c3ccccc23)nc1N	-100.5*
NC(=O)N/N=C/c1ccc([N+](=O)[O-])o1	-72.5*!
O=C(C1CCN(S(=O)(=O)c2ccc3[nH]c(=O)ccc3c2)CC1)N1CCOCC1	58.2
O=C(NCc1ccc(F)cc1)N1CCC2(CC1)Nc1cc(F)ccc1-n1cccc12	449.7
CN1CC2(CCN(C(=O)c3cc(C4CC4)[nH]n3)C2)OC1=O (centres undefined)	2.9
Fc1ccc(-c2nnc(-c3nc(NC4CCCCC4)c4ccccc4n3)o2)cc1	-103.8*
CC(C)/C=C/C(=O)N1CCC(CO)(Cc2ccccc2C(F)(F)F)CC1	-46.4
O=C(Nc1cccc(F)c1)C1CN(C(=O)NCc2cccc(F)c2)CC12CCOCC2 (centres undefined)	-50.5
COC1C(O)C(CO)OC1n1cnc2c(NC3CCCCC3)ncnc21 (centres undefined)	12.2
Cc1nc(C)c(C(=O)N2C[C@@H](c3ccccc3)[C@H](c3cc(C(F)F)n[nH]3)C2)o1	-80.2*
Cc1nc(C)c(Oc2ccc(Cl)cc2Cl)c(Sc2cccc(C(F)(F)F)c2)n1	-107.1*
CC1CCN(S(=O)(=O)c2ccc3c(c2)CCC(=O)N3CC(=O)Nc2ccc(Cl)cc2)CC1	-91.8*
Cc1nnc(Sc2c(N)n(C)c(=O)[nH]c2=O)s1	2.9
Cc1oc(-c2ccc(OC(C)C)cc2)nc1Cn1ccn2nc(-c3ccc(Cl)cc3)cc2c1=O	26.1
CCn1c(C2CCN(C(=O)NCc3ccco3)CC2)nn(C)c1=O	50.5

High-throughput results (PubChem BioAssay)
